Reference: PubChem BioAssay (NCATS)
Values joined by “and” are separate entries in the source; they are usually repeats but may differ in a detail not shown here. Equal values may be shown once. Inconclusive results are not listed. Where a structure was tested more than once in an assay, its records may differ in their call. Active and inactive are the calls of the source. Unless noted, the call rests on the fitted dose curve; in most records, active means well fitted curve in the direction sought with a large enough effect; inconclusive means small, poorly fitted or top-dose-only effect, or another doubt; inactive means no such curve, though single readings can be large; an effect the other way counts as inactive or inconclusive.

Columns and labels:
[1] = biological target: Cytochrome P450 2C9 (Homo sapiens) (UniProt P11712); test: Cytochrome P450 family 2 subfamily C member 9 (CYP2C9) small molecule antagonists: luciferase biochemical (cell-free) qHTS assay (AID 1645842; active means well fitted curve in the direction sought with a large enough effect in the repeat runs; an effect the other way counts as inactive or inconclusive; further: nearly all actives have a fitted effect of over 55% in size; further: potency means the concentration at half of the fitted maximal effect)
Cytochrome P450 2C9 (Homo sapiens), sequence (P11712 whole entry, looked up): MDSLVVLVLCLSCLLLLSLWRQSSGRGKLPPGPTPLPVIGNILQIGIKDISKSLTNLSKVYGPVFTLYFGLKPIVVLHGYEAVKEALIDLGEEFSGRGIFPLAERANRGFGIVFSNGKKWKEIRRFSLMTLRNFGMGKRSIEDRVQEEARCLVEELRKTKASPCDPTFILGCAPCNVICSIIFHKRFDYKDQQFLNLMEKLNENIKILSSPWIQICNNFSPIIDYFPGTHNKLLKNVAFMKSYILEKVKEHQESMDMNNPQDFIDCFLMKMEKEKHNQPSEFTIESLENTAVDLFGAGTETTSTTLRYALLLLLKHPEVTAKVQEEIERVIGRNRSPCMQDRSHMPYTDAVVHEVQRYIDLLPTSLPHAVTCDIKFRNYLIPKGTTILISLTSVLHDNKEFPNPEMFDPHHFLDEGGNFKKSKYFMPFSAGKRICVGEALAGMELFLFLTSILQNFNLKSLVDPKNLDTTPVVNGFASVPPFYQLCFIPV
How it was run: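 P450-Glo CYP2C9 system: proluciferin substrate with enzyme in mix containing 0.4% BSA, 10 min at room temperature, then NADPH regeneration solution added and incubated 1 h at 37C. Detection reagent stopped reaction; luminescence read after 20 min as RLU.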

Papain (Carica papaya) = Papain (Carica papaya) (UniProt P00784); test: Primary qHTS assay for inhibitors of the protease papain (AID 1645873);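 further: papain turnover of Z-FR-AMC read as the AMC fluorescence gain over 10 min; series mostly up to about 50 µM; on the % scale 0 is the no-effect control and ±100 the full control effect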
Papain (Carica papaya), sequence (P00784 whole entry, looked up, the tested form may be a part): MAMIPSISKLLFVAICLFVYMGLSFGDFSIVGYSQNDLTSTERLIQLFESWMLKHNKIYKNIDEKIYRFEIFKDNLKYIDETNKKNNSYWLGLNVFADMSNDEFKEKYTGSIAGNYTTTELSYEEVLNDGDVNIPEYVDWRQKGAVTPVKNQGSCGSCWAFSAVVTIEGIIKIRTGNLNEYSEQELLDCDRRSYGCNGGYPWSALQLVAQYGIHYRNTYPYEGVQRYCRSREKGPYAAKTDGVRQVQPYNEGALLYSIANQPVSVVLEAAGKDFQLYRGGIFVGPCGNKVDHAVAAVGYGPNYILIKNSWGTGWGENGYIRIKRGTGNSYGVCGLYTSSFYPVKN

[2] = Primary qHTS for inhibitors of nuclear receptor binding SET domain protein 2 (NSD2) in an isogenic RCH-ACV NSD2 p.E1099K mutant (9B) (AID 1645876); further: nearly all actives have a fitted effect of over 70% in size; further: potency means the concentration at half of the fitted maximal effect
[3] = Primary qHTS for inhibitors of nuclear receptor binding SET domain protein 2 (NSD2) in an RCH-ACV wild type WT cells (2C) (AID 1645877); further: nearly all actives have a fitted effect of over 70% in size; further: potency means the concentration at half of the fitted maximal effect
[4] = biological target: Catechol O-methyltransferase (Homo sapiens) (UniProt P21964); test: Confirmatory Screen for Target Class Profiling of Small Molecule Inhibitors of Methyltransferases (AID 1745852); conditions: MTase-Glo luminescence, SAH detection, recombinant enzyme; measured here: COMT max response; stronger effect = lower value
Catechol O-methyltransferase (Homo sapiens), sequence (P21964 whole entry, looked up): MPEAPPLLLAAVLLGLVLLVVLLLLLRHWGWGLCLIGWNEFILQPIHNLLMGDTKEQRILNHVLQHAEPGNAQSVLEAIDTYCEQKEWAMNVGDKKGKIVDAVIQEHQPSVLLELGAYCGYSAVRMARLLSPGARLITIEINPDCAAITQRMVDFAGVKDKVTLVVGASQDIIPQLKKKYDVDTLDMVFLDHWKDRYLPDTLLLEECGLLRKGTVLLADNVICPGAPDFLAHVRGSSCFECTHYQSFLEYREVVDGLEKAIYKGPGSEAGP

[5] = biological target: N-terminal Xaa-Pro-Lys N-methyltransferase 1 (Homo sapiens) (UniProt Q9BV86); test: Confirmatory qHTS for Inhibitors of N-terminal methyltransferase 1 (NTMT1): MTaseGlo Assay (AID 1645874); further: nearly all actives have a fitted effect of over 65% in size; further: potency means the concentration at half of the fitted maximal effect
N-terminal Xaa-Pro-Lys N-methyltransferase 1 (Homo sapiens), sequence (Q9BV86 whole entry, looked up): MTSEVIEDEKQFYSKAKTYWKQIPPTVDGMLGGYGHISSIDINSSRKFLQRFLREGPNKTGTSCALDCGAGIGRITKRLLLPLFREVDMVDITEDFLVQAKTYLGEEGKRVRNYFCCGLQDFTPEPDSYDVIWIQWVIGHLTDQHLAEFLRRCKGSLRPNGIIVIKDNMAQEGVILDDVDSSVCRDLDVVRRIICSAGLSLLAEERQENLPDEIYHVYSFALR
How it was run: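 Enzyme mix (125 nM NTMT1, 100 uM SAM) + compound, 15 min RT; + 1 uM SPKRIA, 30 min RT, dark; MTase-Glo reagent 30 min, detection solution 30 min; luminescence. % inhibition vs no-enzyme/DMSO controls, 4-parameter Hill fit.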

Row | SMILES | Potency [1] | Potency (Papain (Carica papaya)) | Potency [2] | Potency [3] | activity [4] [%] | Potency [5]
1 | Oc1ccc(C2CNCCc3c2cc(O)c(O)c3Cl)cc1 (configuration not stated) | inactive | inactive | inactive | inactive | -77.1 | 
2 | O=C(Nc1nc2ccccc2n1CCN1CCOCC1)c1cccc([N+](=O)[O-])c1 |  | inactive | inactive | inactive |  | 
3 | O=C(Nc1cccnc1)N1CCC(Cc2cccc(Oc3ccc(C(F)(F)F)cn3)c2)CC1 | 10.7 µM (active) |  | 6.49 µM (active) and 7.42 µM (active) | 5.25 µM (active) |  | 
4 | COc1ccc(-c2c(-c3ccc(O)cc3O)n[nH]c2C)cc1 | 3.55 µM (active) |  | inactive | inactive |  | 
5 | S=C(NCc1ccc2c(c1)OCO2)N1CCN(c2ncnc3c2oc2ccccc23)CC1 | 2.13 µM (active) |  | 13.2 µM (active) | 8.17 µM (active) |  | 
6 | O=c1n(CCCN2CCN(c3cccc(Cl)c3)CC2)nc2ccccn12 | inactive |  |  | inactive |  | 
7 | NNCCc1ccccc1 |  | inactive | inactive |  |  | 
8 | Cc1ccc(-n2nc(C(C)(C)C)cc2NC(=O)Nc2ccc(OCCN3CCOCC3)c3ccccc23)cc1 | 9.77 µM (active) |  | 23.7 µM (active) and inactive | 21.1 µM (active) |  | 
9 | COc1cc2c(cc1OC)CN(CCc1ccc(NC(=O)c3cccc4c(=O)c5cccc(OC)c5[nH]c34)cc1)CC2 | 3.01 µM (active) |  | inactive | inactive | -13 | 35.5 µM (active)
10 | NCCCC(N)(C(=O)O)C(F)F (configuration not stated) |  | inactive | inactive | inactive |  | 
11 | COc1cc(Oc2ccnc3cc(OC)c(OC)cc23)ccc1NC(=O)NC(C)c1nccs1 (configuration not stated) | 0.601 µM (active) |  | inactive and 13.2 µM (active) | inactive and 8.33 µM (active) |  | 
12 | CC[C@@H](C)[C@H](NC(=O)[C@H](CC1CCCCC1)NC(=O)c1ccno1)C(=O)N1CCC2(CCc3ccccc32)CC1 | inactive |  | inactive | inactive |  | 
13 | Cc1cnc(NC(=O)C2=C(O)c3ccccc3S(=O)(=O)N2C)s1 | 11 µM (active) and inactive |  | inactive | inactive |  | 
14 | Cc1ccc(NC(=O)c2cccc(C(C)(C)C#N)c2)cc1Nc1ccc2ncn(C)c(=O)c2c1 | 8.49 µM (active) |  | 10.5 µM (active) | 13.2 µM (active) |  | 
15 | C#Cc1cccc(Nc2ncnc3cc(OCCOC)c(OCCOC)cc23)c1 | inactive |  | 8.41 µM (active) | 9.44 µM (active) |  | 
16 | CCc1cncnc1N1CCN(Cc2nc3ccc(C(F)(F)F)cc3[nH]2)CC1 | 0.477 µM (active) | inactive |  |  | 1.23 | 
17 | O=c1[nH]c(-c2ccc(C(F)(F)F)cc2)nc2c1CSCC2 | 19 µM (active) |  | inactive | inactive |  | 
18 | Clc1ccc(Nc2nnc(Cc3ccncc3)c3ccccc23)cc1 | 0.049 µM (active) |  | 15 µM (active) and 9.34 µM (active) | 13.3 µM (active) and 8.33 µM (active) |  | inactive
19 | Cn1cnc2c(F)c(Nc3ccc(Br)cc3Cl)c(C(=O)NOCCO)cc21 | 8.71 µM (active) |  | inactive | inactive |  | 
20 | CC(C)(N)C(=O)N[C@H](COCc1ccccc1)C(=O)N1CCC2(CC1)CN(S(C)(=O)=O)c1ccccc12 | inactive |  | 16.3 µM (active) and 26.3 µM (active) | 14.5 µM (active) and 14.8 µM (active) |  | 
21 | Cc1ccccc1C(OCCN(C)C)c1ccccc1 (configuration not stated) | inactive | inactive | inactive | inactive | -2.48 | 
22 | Cc1[nH]c(=O)c(C#N)cc1-c1ccc2nccn2c1 | inactive |  | inactive | inactive | 4.51 | 
23 | COc1cccc2cc(-c3nc(C4CCC(C(=O)O)CC4)n4ncnc(N)c34)[nH]c12 (configuration not stated) | inactive |  | 5.9 µM (active) and 731 nM (active) | 4.68 µM (active) and 820 nM (active) |  | 
24 | CCC(C)n1ncn(-c2ccc(N3CCN(c4ccc(OC[C@H]5CO[C@](Cn6cncn6)(c6ccc(Cl)cc6Cl)O5)cc4)CC3)cc2)c1=O (some centres not stated) | 11 µM (active) |  | 0.502 µM (active) |  |  | 
25 | CCCc1nc2c(C)cc(-c3nc4ccccc4n3C)cc2n1Cc1ccc(-c2ccccc2C(=O)O)cc1 | 8.71 µM (active) |  | inactive | inactive |  | 
26 | Cc1cccc(-c2[nH]c(C(C)(C)C)nc2-c2ccc3nccnc3c2)n1 |  | inactive | 13.2 µM (active) and 5.8 µM (active) | 11.8 µM (active) and 6.51 µM (active) |  | 
27 | COc1cc(Nc2ncc3c(n2)-c2ccc(Cl)cc2C(c2c(F)cccc2OC)=NC3)ccc1C(=O)O | inactive |  | 115 nM (active) and 20.5 nM (active) and 66.1 nM (active) | 91.6 nM (active) and 29 nM (active) and 37.2 nM (active) | 0.763 | 
